Among the data in PubChem BioAssay (NCATS) are Potency values, retold here.

The nature of assay [1]: qHTS of pediatric cancer cell lines to identify multiple opportunities for drug repurposing: Primary screen for Saos-2 cells (AID 1347097). Note: nearly all actives have a fitted effect of over 40% in size. In short, it runs like this: (§1)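 Readout: CellTiter-Glo luminescence, 48 h treatment. Controls DMSO (neutral) and bortezomib 2.3 µM final (positive). Potency and efficacy taken from primary-screen concentration-response curves.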
Background: Quantitative high-throughput screening tests each substance at several concentrations.

Assay [2] can be described thus: qHTS of pediatric cancer cell lines to identify multiple opportunities for drug repurposing: Primary screen for SK-N-SH cells (AID 1347098). Note: nearly all actives have a fitted effect of over 65% in size. In short, it runs like this: (§2)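 Cells (500-1,000/well) rested 5 h, then received compounds for 48 h; metabolically active cells were measured by CellTiter-Glo luminescence. Final concentrations spanned up to 46 µM (MIPE, 11-point) or 0.59 nM-46 µM (NPC, 8-point) in primary screens, 11-point in follow-ups.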

Assay [3] is described as follows: qHTS of pediatric cancer cell lines to identify multiple opportunities for drug repurposing: Primary screen for NB1643 cells (AID 1347099). Note: nearly all actives have a fitted effect of over 50% in size. In short, it runs like this: as §1
A short description of assay [4]: qHTS of pediatric cancer cell lines to identify multiple opportunities for drug repurposing: Primary screen for LAN-5 cells (AID 1347100). In short, it runs like this: (§3)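 Cells (500-1,000/well) in growth media were settled 5 h at 37 degrees C, then given compounds for 48 h. Viability was read as CellTiter-Glo luminescence. Primary runs used MIPE at 11 points (0.78 nM-46 µM) and NPC at 8 points (0.59 nM-46 µM); follow-ups used 11 points.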

The nature of assay [5]: qHTS of pediatric cancer cell lines to identify multiple opportunities for drug repurposing: Primary screen for BT-12 cells (AID 1347101). Note: nearly all actives have a fitted effect of over 25% in size. In short, it runs like this:
as §2

Assay [6] in a line: qHTS of pediatric cancer cell lines to identify multiple opportunities for drug repurposing: Primary screen for Rh18 cells (AID 1347102). Note: nearly all actives have a fitted effect of over 65% in size. In short, it runs like this:
as §3

Assay [7] can be described thus: qHTS of pediatric cancer cell lines to identify multiple opportunities for drug repurposing: Primary screen for OHS-50 cells (AID 1347103). Note: nearly all actives have a fitted effect of over 40% in size. In short, it runs like this:
as §2

The nature of assay [8]: qHTS of pediatric cancer cell lines to identify multiple opportunities for drug repurposing: Primary screen for RD cells (AID 1347104). Note: nearly all actives have a fitted effect of over 55% in size. In outline:
as §1

Assay [9] in a line: qHTS of pediatric cancer cell lines to identify multiple opportunities for drug repurposing: Primary screen for MG 63 (6-TG R) cells (AID 1347105). Note: nearly all actives have a fitted effect of over 50% in size. In short, it runs like this: as §1
A short description of assay [10]: qHTS of pediatric cancer cell lines to identify multiple opportunities for drug repurposing: Primary screen for Rh41 cells (AID 1347108). Note: nearly all actives have a fitted effect of over 70% in size. In short, it runs like this:
as §1

The nature of assay [11]: qHTS of pediatric cancer cell lines to identify multiple opportunities for drug repurposing: Confirmatory screen for NB1643 cells (AID 1347109). Note: nearly all actives have a fitted effect of over 45% in size. In short, it runs like this:
as §3

A short description of assay [12]: qHTS of pediatric cancer cell lines to identify multiple opportunities for drug repurposing: Confirmatory screen for A673 cells (AID 1347110).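 Note: cells exposed to compound for 48 h before the viability read; nearly all actives have a fitted effect of over 65% in size.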 In short, it runs like this: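 Cells plated at 500-1,000/well were treated five hours later with multi-point dilutions up to 46 µM final. After two days, CellTiter-Glo was added and luminescence read.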
Assay [13] can be described thus: qHTS of pediatric cancer cell lines to identify multiple opportunities for drug repurposing: Confirmatory screen for SK-N-MC cells (AID 1347111).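 Note: cells exposed to compound for 48 h before the readout; nearly all actives have a fitted effect of over 70% in size.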 In short, it runs like this: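 Metabolically active cells were quantified by ATP-dependent luminescence (CellTiter-Glo, 15 min at room temperature) following 48 h treatment. Cells had been plated at 500-1,000 per well and settled for 5 h beforehand.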

Assay [14] can be described thus: qHTS of pediatric cancer cell lines to identify multiple opportunities for drug repurposing: Confirmatory screen for LAN-5 cells (AID 1347113). Note: nearly all actives have a fitted effect of over 65% in size. In short, it runs like this: as §3
Assay [15] can be described thus: qHTS of pediatric cancer cell lines to identify multiple opportunities for drug repurposing: Confirmatory screen for DAOY cells (AID 1347114). Note: nearly all actives have a fitted effect of over 65% in size. In outline:
(§4)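 Viability measured as metabolically active cells via CellTiter-Glo luminescence following 48 hours of compound exposure, 11-point dilutions in confirmatory testing. 500-1,000 cells/well plated 5 hours before dosing; controls were DMSO and 2.3 µM bortezomib.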

A short description of assay [16]: qHTS of pediatric cancer cell lines to identify multiple opportunities for drug repurposing: Confirmatory screen for NB-EBc1 cells (AID 1347115).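 Note: cells exposed to compound for 48 h before the viability read; nearly all actives have a fitted effect of over 45% in size.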 In short, it runs like this: as §3
Assay [17] can be described thus: qHTS of pediatric cancer cell lines to identify multiple opportunities for drug repurposing: Confirmatory screen for SJ-GBM2 cells (AID 1347116). Note: nearly all actives have a fitted effect of over 60% in size. In outline:
as §4

Assay [18] can be described thus: qHTS of pediatric cancer cell lines to identify multiple opportunities for drug repurposing: Primary screen for control Hh wild type fibroblast cells (AID 1347106). Note: nearly all actives have a fitted effect of over 55% in size. In outline: as §3
The nature of assay [19]: qHTS of pediatric cancer cell lines to identify multiple opportunities for drug repurposing: Primary screen for Rh30 cells (AID 1347107). Note: nearly all actives have a fitted effect of over 75% in size. In short, it runs like this:
as §3

Assay [20] is described as follows: qHTS of pediatric cancer cell lines to identify multiple opportunities for drug repurposing: Confirmatory screen for BT-12 cells (AID 1347112). Note: nearly all actives have a fitted effect of over 55% in size. In outline: as §3

Inconclusive results are not listed. Active and inactive are the calls of the source. Calls come from the whole dose curve; as a rule, active = well fitted curve in the direction sought with a large enough effect; inconclusive = small, poorly fitted or top-dose-only effect, or another doubt; inactive = no such curve, though single readings can be large; an effect the other way counts as inactive or inconclusive.
Potency is the fitted concentration of half-maximal effect.

As to `Cc1cc(N2CCOCC2)cc2[nH]c(-c3c(NC[C@@H](O)c4cccc(Cl)c4)cc[nH]c3=O)nc12`, the Potency in assay [1] is 0.0833 µM (active); in [2], 0.215 µM (active); in assay [3] it was 0.332 µM (active); in assay [4] it was 0.296 µM (active); in [5], 24.3 µM (active); in [6] it was 18.7 µM (active). The Potency in assay [7] is 0.0968 µM (active); in [8], 0.59 µM (active); in [9], 2.96 µM (active); in assay [10] it was 0.296 µM (active); in [11] it was 0.827 µM (active); in [12] it was 1.17 µM (active). For the same molecule, the Potency in assay [13] is 0.737 µM (active); in assay [14] it was 1.17 µM (active); in assay [15], 3.29 µM (active); in assay [16], 1.17 µM (active); in assay [17] it was 0.369 µM (active).
For `Cc1cn(-c2cc(NC(=O)c3ccc(C)c(Nc4nccc(-c5cccnc5)n4)c3)cc(C(F)(F)F)c2)cn1`, the Potency result in assay [1], in assay [2], in assay [3], in [4], in assay [5] and in [6] was “inactive” each time. For the same molecule, the Potency result in [7], in assay [9], in [18], in [19], in assay [10] and in [13] was “inactive” throughout. In addition, the Potency result in assay [20] and in assay [16] was “inactive” each time. Moreover, the Potency in [11] and in [14] was 18.5 µM (active) in each case.
With `O=C(Cc1ccc(-c2ccc(OCCN3CCOCC3)cc2)cn1)NCc1ccccc1`, the Potency in assay [1] is 0.0148 µM (active); in [2] it was 6.81 µM (active); in [3], 0.0833 µM (active); in [4] it was 0.0093 µM (active); in [5], 0.0385 µM (active); in assay [6] it was 13.2 µM (active). Further, the Potency in assay [7] was 0.0306 µM (active); in assay [8], 0.0526 µM (active); in [9] it was 0.0235 µM (active); in assay [10], 0.0296 µM (active); in assay [13], 0.147 µM (active); in assay [14], 0.147 µM (active). For the same molecule, in assay [15], the Potency was 0.117 µM (active).
`CC[C@@H]1C(=O)N(C)c2cnc(Nc3ccc(C(=O)NC4CCC(N5CCN(CC6CC6)CC5)CC4)cc3OC)nc2N1C(C)C` (stereo not given in full): the Potency was 0.526 µM (active) in assay [1]; 0.607 µM (active) in assay [2]; 0.469 µM (active) in assay [3]; 0.0526 µM (active) in assay [4]; 6.11 µM (active) in assay [5]; 6.62 µM (active) in [6]. For the same molecule, the Potency in [7] was 0.122 µM (active); in [8], 0.187 µM (active); in [9], 11.8 µM (active); in assay [19], 16.6 µM (active); in assay [10], 2.35 µM (active). Further, the Potency entry in assay [11], in [20], in assay [14], in [15], in [16] and in assay [17] was “inactive” throughout.
Consider `Fc1cc(-c2cccc3ncc(-c4cnn(C5CCNCC5)c4)nc23)cc(F)c1CN1CCOCC1`, for which the Potency in assay [1] is 29.6 µM (active); in assay [2], 24.1 µM (active); in assay [3], 18.7 µM (active); in [4], 26.4 µM (active); in assay [5], 27.3 µM (active); in assay [6] it was 20.9 µM (active). For the same molecule, the Potency is 19.3 µM (active) in assay [7], 18.7 µM (active) in [8], 23.5 µM (active) in [19] and 23.5 µM (active) in assay [10].
With `Cc1cnc(Nc2ccc(F)cc2Cl)nc1-c1c[nH]c(C(=O)N[C@H](CO)c2cccc(Cl)c2)c1`, the Potency in [1] is 1.48 µM (active); in assay [2] it was 17.1 µM (active); in assay [3], 18.7 µM (active); in assay [4], 0.469 µM (active); in [5], 0.432 µM (active); in assay [6] it was 16.6 µM (active). Besides, the Potency in assay [7] was 0.544 µM (active); in assay [8], 2.35 µM (active); in [9] it was 29.6 µM (active); in [10], 18.7 µM (active); in assay [12], 0.827 µM (active); in [15], 23.3 µM (active). Moreover, the Potency result in assay [18], in assay [13], in assay [14] and in assay [16] was “inactive” throughout.
Turning to `Cc1nc(Nc2n[nH]c3c2CN(C(=O)N[C@H](CN(C)C)c2ccccc2)C3(C)C)c2sccc2n1`, the Potency was 1.66 µM (active) in assay [1]; 17.1 µM (active) in assay [2]; 0.935 µM (active) in [3]; 0.418 µM (active) in [4]; 2.43 µM (active) in assay [5]; 1.32 µM (active) in [6]. Also, the Potency is 0.0032 µM (active) in [7]; 2.96 µM (active) in assay [8]; 9.35 µM (active) in assay [9]; 14.8 µM (active) in assay [18]; 6.62 µM (active) in assay [10]; 13.1 µM (active) in assay [20]. For the same molecule, the Potency entry in [15], in [16] and in assay [17] was “inactive” each time.
Take `COc1c(N2C[C@@H]3CCCN[C@H]3C2)c(F)cc2c(=O)c(C(=O)O)cn(C3CC3)c12`: the Potency entry in [1], in assay [2], in assay [3], in [4], in assay [5] and in assay [6] was “inactive” each time. The Potency entry in assay [8], in assay [9], in assay [18], in [19] and in [10] was “inactive” in each case.
Take `Cn1cncc1[C@@](N)(c1ccc(Cl)cc1)c1ccc2c(c1)c(-c1cccc(Cl)c1)cc(=O)n2C`: the Potency is 18.7 µM (active) in assay [1]; 8.57 µM (active) in [2]; 18.7 µM (active) in assay [3]; 5.9 µM (active) in assay [4]; 21.7 µM (active) in assay [5]; 16.6 µM (active) in [6]. Besides, the Potency in assay [7] is 7.69 µM (active); in assay [8] it was 16.6 µM (active); in [9] it was 23.5 µM (active); in assay [19], 14.8 µM (active); in [10], 14.8 µM (active).
As to `CN1c2cc(O)c(N=NC(N)=O)cc2CC1S(=O)(=O)O` (stereo not given), the Potency entry in [1], in assay [2], in assay [3], in assay [4], in [5] and in [6] was “inactive” each time. Also, the Potency result in [8], in assay [9], in [18], in assay [19] and in assay [10] was “inactive” throughout.
Consider `Nc1ncnc2c1c(-c1cccc(OCc3ccccc3)c1)cn2C1CC(CN2CCCC2)C1` (stereo not given), for which the Potency in assay [1] was 0.743 µM (active); in assay [2] it was 21.5 µM (active); in assay [3] it was 4.18 µM (active); in assay [4], 1.32 µM (active); in assay [5], 27.3 µM (active); in assay [6], 18.7 µM (active). For the same molecule, the Potency in assay [7] is 0.432 µM (active); in assay [8], 5.26 µM (active); in [9] it was 18.7 µM (active); in [10], 1.87 µM (active).
For the molecule `COc1ccc(OC)c(-c2nnc3ccc(-c4ccc(OC)c(O[C@@H]5CCOC5)c4)nn23)c1`, the Potency in assay [1] is 29.6 µM (active); in assay [2] it was 30.4 µM (active); in assay [3] it was 18.7 µM (active); in [4] it was 26.4 µM (active); in assay [5], 9.68 µM (active); in assay [6], 13.2 µM (active). Further, the Potency in [7] was 17.2 µM (active); in assay [8] it was 16.6 µM (active); in [10], 20.9 µM (active); in assay [11], 5.22 µM (active); in [12], 10.4 µM (active); in [13], 4.65 µM (active). Besides, the Potency result in [20] was “inactive”.
